The structures appear in SMILES notation. Values without a mark were called inactive.

This assay can be described thus: plasmodial surface anion channel blockers, osmotic lysis – cell-based, P. falciparum Indochina, OD700, 18 h, primary screen (AID 1157). The following applies: P. falciparum Indochina infected erythrocytes, osmotic lysis OD700, 18 h; higher = more signal, called active from +8 up or from −8 down.
On to `O=C1[C@H]2[C@H]3[C@H](O)[C@H](O)CC(=NOC[C@@H](O)COCc4ccco4)[C@H]3CC[C@H]2C(=O)N1c1cccc(Oc2ccccc2)c1`, for which the z-score was 0.795.
To `CS(=O)(=O)CCOC(=O)C1=CC(CCCO)=CC(c2cccs2)N(Cc2cccc(OC(F)(F)F)c2)C=C1C(=O)OCCS(C)(=O)=O` (centres undefined) belongs 0.969; to `CC(CCC(=O)OC[C@H]1O[C@H](C#Cc2ccccc2)C=C[C@@H]1Oc1ccc(C)cc1)=NO[C@@H](C)c1cn([C@H](CO)Cc2ccccc2)nn1`, -1.05.
Regarding `COc1ccc(O[C@H]2C=C[C@@H](c3ccccc3)O[C@@H]2COC(=O)CCC(C)=NO[C@@H](C)c2cc(-c3c(C)cc(C)cc3C)no2)cc1`, the z-score is 0.245.
The same measure for `CC(C)[C@@H](OCc1ccccc1)[C@H](C)C=NO[C@H](C)c1cn([C@H](CO)Cc2ccccc2)nn1`: -2.28.
For `COc1cccc([C@H]2Oc3ccc(OC)cc3C(=NOC(C)CN3CCCc4nc(C)c(C)cc43)[C@@H]2O)c1` (some centres undefined), the z-score was 0.465.
The same measure for `O=C1C[C@@H](O)[C@@H](O)[C@@H]2[C@@H]3C(=O)N(C4CCCCC4)C(=O)[C@@H]3CC[C@H]12`: 0.423.
The same measure for `COc1ccc([Si](C)(C)[C@H]2[C@H](CC(=O)N3CCC[C@H]3CO)O[C@@]3(C(=O)N(Cc4cccc(N5C(=O)COc6ccccc65)c4)c4ccccc43)[C@@H]2C)cc1`: -0.701; for `CC(C)NC(=O)[C@@]1(c2ccc([N+](=O)[O-])cc2)CC(=O)N(CC23CC4CC(CC(C4)C2)C3)[C@@H]1c1ccc(CO)cc1I`: 1.28.

Source of the values: PubChem BioAssay.
